Assay outcomes from PubChem.
This is a sample that favours compounds with a hit; in the whole collection about 4% have one here.
Arbovirus anti: blocks arbovirus infection; hit rate 0.37% among 200,000; arbovirus infection cell-based antiviral screen; AID 1251; inhibition, % at 10 µM; in the data active means inhibition above about 30%
KCC2 mod: modulators of human KCC2 chloride dependent transport; B-score of Tl+ flux slope (higher = more flux/activation; lower = inhibition) at 10 µM; Q9H2X9; AID 1456; hit rate 2.2% among 190,000; KCC2 cells, thallium flux FluoZin-2 fluorescence;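 active means thallium flux slope and its plate-corrected score both differing from the plate sample mean at a set confidence after two filtering rounds, in either direction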;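 further: slope of fluorescence scaled to starting intensity during 10 to 20 s after thallium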
Target sequence (Q9H2X9 whole entry, looked up): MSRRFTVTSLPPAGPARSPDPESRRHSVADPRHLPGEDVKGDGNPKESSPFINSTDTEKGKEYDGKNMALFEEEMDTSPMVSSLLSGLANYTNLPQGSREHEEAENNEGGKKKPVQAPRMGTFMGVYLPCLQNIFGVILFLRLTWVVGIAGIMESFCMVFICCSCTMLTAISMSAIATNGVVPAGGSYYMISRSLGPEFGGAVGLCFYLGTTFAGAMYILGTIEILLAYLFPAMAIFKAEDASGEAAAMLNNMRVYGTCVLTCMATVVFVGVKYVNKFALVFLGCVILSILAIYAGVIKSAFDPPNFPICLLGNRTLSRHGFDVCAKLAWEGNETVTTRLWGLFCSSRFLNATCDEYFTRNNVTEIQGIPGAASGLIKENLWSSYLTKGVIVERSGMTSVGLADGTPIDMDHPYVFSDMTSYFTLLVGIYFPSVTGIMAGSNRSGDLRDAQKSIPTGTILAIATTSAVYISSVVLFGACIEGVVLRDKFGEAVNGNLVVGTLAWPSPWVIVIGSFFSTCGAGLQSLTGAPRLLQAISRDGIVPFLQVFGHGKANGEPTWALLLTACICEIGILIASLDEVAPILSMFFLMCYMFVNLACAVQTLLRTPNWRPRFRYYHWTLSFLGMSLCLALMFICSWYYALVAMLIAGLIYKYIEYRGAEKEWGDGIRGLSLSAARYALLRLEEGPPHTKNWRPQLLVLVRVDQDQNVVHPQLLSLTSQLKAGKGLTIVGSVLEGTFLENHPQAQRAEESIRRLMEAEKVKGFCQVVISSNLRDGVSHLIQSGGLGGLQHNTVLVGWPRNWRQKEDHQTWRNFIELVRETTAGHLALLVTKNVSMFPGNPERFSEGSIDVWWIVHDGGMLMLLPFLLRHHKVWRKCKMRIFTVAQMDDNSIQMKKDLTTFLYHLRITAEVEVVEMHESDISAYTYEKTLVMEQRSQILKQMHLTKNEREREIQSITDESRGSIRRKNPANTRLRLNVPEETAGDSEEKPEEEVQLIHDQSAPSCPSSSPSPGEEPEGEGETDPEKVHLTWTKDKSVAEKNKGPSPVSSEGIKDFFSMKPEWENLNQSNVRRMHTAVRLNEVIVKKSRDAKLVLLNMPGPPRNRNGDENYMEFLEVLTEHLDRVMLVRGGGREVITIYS
HSV replic up: increases HSV replication in cells | HSV replication augmentation in cells, fold increase | maximum fold increase | hit rate 0.005% among 220,000 | AID 1956; in the data active means maximum fold increase above about 1.5; inconclusive means no clear call, values can overlap the other calls; tested in PC3 cells
Measles CPE: protection of cells from measles virus | Measles virus-infected cells, CPE protection, absorbance | protection (pct of control), % at 4 µM | hit rate 1.5% among 140,000 | AID 841; in the data active means protection mostly above about 24%, no sharp cut-off; inactive means mostly below about 26%
ROMK mod: human ROMK K+ channel modulation, primary screen | B-score at 10 µM | hit rate 2% among 130,000 | Tet-inducible ROMK, thallium flux fluorescence; actives lie on both sides | P48048 | AID 1918;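 active means signal ratio slope over the read window, or its plate-corrected B-score, at least 3 SD from the plate mean, either direction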;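 further: B-score of the F/F0 ratio slope over 7 to 12 s after thallium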
KCC2 secondary: KCC2 (human) modulation, secondary assay; normalised thallium flux (F/F0 slope) at 10 µM; HEK293-KCC2, thallium flux, FluoZin2 fluorescence; active compounds read high; hit rate 15% among 3,700; shares compounds with KCC2 mod;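 active means thallium flux slope above the same plate's solvent-only control mean plus 3 SD; inconclusive means the two replicate wells disagree; inactive means no significant difference from solvent-only control wells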
KCC2 bumet counter: thallium flux despite bumetanide block in KCC2 cells, secondary assay 3. normalized thallium flux at 10 µM. HEK293-KCC2 + bumetanide/ouabain, thallium flux FluoZin2; active compounds read high. hit rate 49% among 3,700. shares compounds with KCC2 mod. AID 1714;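 active means thallium entry rate above the same plate's blocked-transporter control wells by more than 3 SD; inconclusive means the two repeat wells disagree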;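 further: raw slope of fluorescence over initial fluorescence between 10 and 20 s after thallium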
KCC2 sec2: confirmation of human KCC2 transport modulators; shares compounds with KCC2 mod; HEK293-KCC2, thallium flux FluoZin2 fluorescence; actives lie on both sides; F/F0 rise rate, 10–20 s post-thallium; normalized thallium flux at 10 µM; hit rate 23% among 3,700; AID 1715;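 active means thallium flux slope more than 3 SD above or below the plate's solvent-only control mean, mostly below; inconclusive means the two repeat wells disagreed; inactive means no significant shift from solvent-only controls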
HEK293 Tl flux: parental HEK flux effect, counter-screen | shares compounds with KCC2 mod | HEK293 parental cells, thallium flux FluoZin2, ouabain; baseline-ratio fluorescence slope, 10–20 s after thallium | thallium flux rate (normalised fluorescence) at 10 µM | hit rate 46% among 3,700;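 active means thallium flux rate significantly above the same plate's solvent-only control wells, beyond their mean plus 3 SD; inconclusive means the two replicate wells gave conflicting results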
KCC2 retest ouab: modulates human KCC2 on retest with ouabain; shares compounds with KCC2 mod; HEK293-KCC2, thallium flux FluoZin2 fluorescence; bidirectional: low = inhibitor, high = activator; raw Tl+ flux slope (below DMSO = inhibition, above = activation) at 10 µM; hit rate 48% among 3,700; AID 1717;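 active means thallium flux slope beyond 3 SD from same-plate DMSO control mean in most replicates, usually higher, sometimes lower; inconclusive means repeat tests gave conflicting results; inactive means no significant difference from controls in most replicates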;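 further: slope of initial-normalized fluorescence between seconds 10 and 20 after thallium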
HEK counter2: parental HEK flux effect, counter-screen 2; shares compounds with KCC2 mod; HEK293 parental, thallium flux FluoZin-2 fluorescence slope; thallium flux slope at 10 µM; hit rate 33% among 3,700; AID 1718;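 active means thallium flux slope above the same plate's solvent-control mean plus 3 SD in both duplicate wells; inconclusive means duplicate wells that disagreed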;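 further: run without ouabain in cells lacking the KCC2 cotransporter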
Large screens that a line does not name were inactive (follow-up assays come after a bar, where shown).

Cc1ccc(C(=O)CSc2nnc3c4ccccc4nc(C(C)(C)C)n23)cc1	KCC2 mod 16 | KCC2 secondary 0.014 | KCC2 bumet counter 0.043 | KCC2 sec2 inactive | HEK293 Tl flux 0.019 | KCC2 retest ouab 0.032 | HEK counter2 0.012
Cc1cc(Cl)ccc1Oc1ccccc1C(=O)CC#N	KCC2 mod -5.5 (no result: Measles CPE) | KCC2 secondary inactive | KCC2 bumet counter inactive | KCC2 sec2 inconclusive | HEK293 Tl flux inactive | KCC2 retest ouab inconclusive | HEK counter2 inactive
O=c1c2ccccc2[nH]c(=S)n1Cc1cccs1	KCC2 mod 26 | KCC2 secondary inconclusive | KCC2 bumet counter 0.048 | KCC2 sec2 inactive | HEK293 Tl flux 0.017 | KCC2 retest ouab 0.041 | HEK counter2 0.012
CC(=O)CSc1nnc2c3ccccc3nc(C(C)(C)C)n12	none (no result: Measles CPE, ROMK mod)
CCOC(=O)Nc1sc(C)nc1-c1ccccc1	none (no result: ROMK mod)
Cc1csc(NC(=O)[C@@H]2CCCN2C(=O)c2cccs2)n1	none (no result: Measles CPE)
O=C(NC(=S)Nc1ccccc1N1CCCCC1)c1cccs1	KCC2 mod 18.3 | KCC2 secondary inconclusive | KCC2 bumet counter 0.0353 | KCC2 sec2 inactive | HEK293 Tl flux 0.0509 | KCC2 retest ouab 0.0425 | HEK counter2 0.0158
Cc1cc(C(=O)CCC(=O)N2CCN(S(=O)(=O)c3cccs3)CC2)c(C)s1	KCC2 mod -5 (no result: HSV replic up, ROMK mod) | KCC2 secondary inactive | KCC2 bumet counter inactive | KCC2 sec2 inconclusive | HEK293 Tl flux inconclusive | KCC2 retest ouab inactive | HEK counter2 inactive
O=C(N/N=C/C1CC=CCC1)c1cc2ccccc2cc1O (stereo unspecified)	KCC2 mod 4.4 | KCC2 secondary inconclusive | KCC2 bumet counter 0.029 | KCC2 sec2 inactive | HEK293 Tl flux 0.015 | KCC2 retest ouab inconclusive | HEK counter2 0.012
O=c1c2ccccc2[nH]c(=S)n1CCc1ccccc1	KCC2 mod 29 | KCC2 secondary 0.027 | KCC2 bumet counter 0.072 | KCC2 sec2 inactive | HEK293 Tl flux 0.11 | KCC2 retest ouab 0.061 | HEK counter2 0.055
Cc1nc(=S)n(-c2ccccc2)[nH]1	none (no result: ROMK mod)
COc1cc(SC)ccc1C(=O)Nc1nccs1	none (no result: Measles CPE)
CCC(C)NC(=S)N1CCN(C)CC1 (stereo unspecified)	none (no result: Measles CPE)
COc1ccc(CC(=O)N2CCCc3ccccc32)cc1OC	none
Cc1ccc(-n2cccc2/C=N/n2cnnc2)cc1Cl	none (no result: KCC2 mod) | KCC2 secondary inactive | KCC2 bumet counter inactive | KCC2 sec2 inactive | HEK293 Tl flux inactive | KCC2 retest ouab inactive | HEK counter2 inactive
CCCC(c1nnnn1CC1CCCO1)N1CCN(c2nc3ccccc3s2)CC1 (stereo unspecified)	KCC2 mod -3.8 (no result: ROMK mod) | KCC2 secondary inactive | KCC2 bumet counter inactive | KCC2 sec2 inactive | HEK293 Tl flux inactive | KCC2 retest ouab 0.013 | HEK counter2 inactive
CC1CCCC/C1=N\NC(=S)Nc1ccccc1 (stereo unspecified)	KCC2 mod 9.5 (no result: Measles CPE) | KCC2 secondary 0.013 | KCC2 bumet counter 0.053 | KCC2 sec2 inactive | HEK293 Tl flux 0.019 | KCC2 retest ouab 0.048 | HEK counter2 0.013
CCc1sc(NC(C)=O)nc1-c1ccccc1	none (no result: Measles CPE)
CC(C)(C)c1ccc(-c2n[nH]c(=S)n2/N=C/c2ccncc2)cc1	KCC2 mod 5.6 (no result: HSV replic up) | KCC2 secondary inactive | KCC2 bumet counter 0.018 | KCC2 sec2 inactive | HEK293 Tl flux 0.013 | KCC2 retest ouab inconclusive | HEK counter2 inactive
Cc1cc2c(cc1C)-c1nnc(-c3ccc4ccccc4n3)n1C(C)(C)C2	KCC2 mod -5 (no result: HSV replic up, ROMK mod) | KCC2 secondary inactive | KCC2 bumet counter inactive | KCC2 sec2 inactive | HEK293 Tl flux inactive | KCC2 retest ouab inactive | HEK counter2 inactive
COC(CNC(=O)c1cccc(-n2c(=S)[nH]c3cc(Cl)ccc3c2=O)c1)OC	KCC2 mod 4.4 (no result: Measles CPE) | KCC2 secondary inconclusive | KCC2 bumet counter 0.021 | KCC2 sec2 inactive | HEK293 Tl flux 0.015 | KCC2 retest ouab inconclusive | HEK counter2 0.012
O=C(C[n+]1cc(-c2ccccc2)n2c1CCCCC2)c1ccc(Cl)cc1	none (no result: ROMK mod)
O=C(c1cccc([N+](=O)[O-])c1)c1ccc2c(c1)C(=O)N(c1c[nH]c(=O)[nH]c1=O)C2=O	none (no result: Measles CPE)
CC(=O)Nc1ccc(S(=O)(=O)N2CCN(C34CC5CC(CC(C5)C3)C4)CC2)cc1	none (no result: KCC2 mod)
COc1cc2c3c(c1)c(N=NC(N)=S)c(O)n3C(C)(C)C=C2C	KCC2 mod 21 (no result: Arbovirus anti, Measles CPE, ROMK mod) | KCC2 secondary inconclusive | KCC2 bumet counter 0.026 | KCC2 sec2 inactive | HEK293 Tl flux 0.017 | KCC2 retest ouab inconclusive | HEK counter2 0.014
COCCn1c(SCc2csc(-c3ccccc3)n2)nc2ccccc21	KCC2 mod -3.48 | KCC2 secondary inactive | KCC2 bumet counter inactive | KCC2 sec2 inactive | HEK293 Tl flux 0.00509 | KCC2 retest ouab 0.0153 | HEK counter2 inactive
Oc1ccc(-c2csc(-c3ccccc3)n2)cc1O	KCC2 mod -4.4 (no result: ROMK mod) | KCC2 secondary inactive | KCC2 bumet counter inconclusive | KCC2 sec2 inactive | HEK293 Tl flux inactive | KCC2 retest ouab 0.021 | HEK counter2 inactive
CC(Nc1cc(N2CCCC2)ccc1[N+](=O)[O-])c1ccccc1 (stereo unspecified)	none (no result: ROMK mod)
CN1c2ccccc2C(O)=C(C(=S)Nc2ccc(Cl)cc2)S1(=O)=O	none (no result: KCC2 mod, ROMK mod) | KCC2 secondary inactive | KCC2 bumet counter 0.021 | KCC2 sec2 inactive | HEK293 Tl flux 0.017 | KCC2 retest ouab inconclusive | HEK counter2 0.021
O=C(Cc1ccc(-n2c(=O)c3sccc3n(CC(=O)Nc3ccccc3F)c2=O)cc1)NCc1ccco1	none (no result: Measles CPE)
Brc1ccccc1-c1nnc(COc2cccc3cccnc23)o1	KCC2 mod -3 | KCC2 secondary inactive | KCC2 bumet counter inactive | KCC2 sec2 inactive | HEK293 Tl flux inactive | KCC2 retest ouab 0.038 | HEK counter2 inactive
COC(=O)c1[nH]c2ccc(Cl)cc2c1NC(=O)Oc1ccccc1	none (no result: ROMK mod)
Cc1nn(C)c(C)c1NC(=O)c1ccccc1NC(=O)Nc1ccccc1	none (no result: Arbovirus anti, Measles CPE)
O=S(=O)(Nc1nc2ccccc2nc1NCC1CCCO1)c1cccc(Cl)c1 (stereo unspecified)	none (no result: Arbovirus anti, Measles CPE, ROMK mod)
Cc1ccc(NC(=O)CSc2ccc(-c3ccco3)nn2)cc1	KCC2 mod -3.3 (no result: HSV replic up, Measles CPE, ROMK mod) | KCC2 secondary inactive | KCC2 bumet counter inactive | KCC2 sec2 0.022 | HEK293 Tl flux inactive | KCC2 retest ouab inactive | HEK counter2 inactive
